Hit rate of the full screen: of about 360,000 compounds, about 2,700 (0.75%) were called active. This is one part of a sample in which actives are shown more often than they occur. Values without a mark were called inactive. Rule as the data show it: active = inhibition above about 4.5%; inactive = the rest.
These compounds were tested on Methionine sulfoxide reductase A (Bos taurus) (assay: inhibition of methionine sulfoxide reductase A – biochemical, absorbance, bovine, HTS, primary screen (AID 651718;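 also: 0% = vehicle wells with enzyme and 100% = reference inhibitor wells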)). Conditions: purified bovine MsrA, absorbance read-out; at 15.5 µM; stronger effect = higher value.

Row | SMILES | inhibition
1 | COc1ccc(/C=C(/NC(=O)c2ccco2)C(=O)Nc2ccc(C(C)=O)cc2)cc1 | 6.24% (active)
2 | Cc1sc(NC(=O)C2=COCCO2)c(C#N)c1C | 0.89%
3 | COc1ccc(/C=N\NC(=O)c2sc(N)nc2C)cc1OC | 7.88% (active)
4 | Cc1cc(C)nc(S/C=C/C(=O)c2ccccc2)n1 | 5.17% (active)
5 | COc1cc(C=NC2CCCCC2)ccc1O | 3.96%
6 | O=C1N=C(N2CCOCC2)S/C1=C\C=C/c1ccccc1 | 3.23%
7 | CCCC(=O)N1CCC1(C)C(=O)NS(=O)(=O)c1ccc(Cl)cc1 (stereo unspecified) | -0.68%
8 | COc1ccc(CN2CCCC(C(=O)N3CCCCC3)C2)cc1 (stereo unspecified) | -0.76%
9 | COc1cccc(C2=CC(=O)C[C@H](c3ccc(F)cc3)C2)c1OC | 6.7% (active)
10 | Cc1cccc(C)c1NC(=O)C(Cl)C(=O)c1ccccc1 (stereo unspecified) | -0.19%
11 | O=C(N/N=C/c1ccc(O)c(O)c1)C1c2ccccc2Oc2ccccc21 | 0.85%
12 | O=C(Cn1nnc(-c2ccccc2)n1)N/N=C/c1ccc(-c2ccc(Cl)cc2)o1 | 1.47%
13 | COc1ccc(NC(=O)N(C)C[C@@H]2OCCCC[C@@H](C)Oc3ccc(NC(=O)NC4CCCCC4)cc3C(=O)N([C@H](C)CO)C[C@@H]2C)cc1 | -0.24%
14 | Cc1cc2c(=O)n(CC(=O)NCC(=O)Nc3ccc(C(C)C)cc3)cnc2s1 | -2.15%
15 | CC(=O)Nc1ccc(/C=N/NC(=O)c2cccs2)cc1 | 5.38% (active)
16 | CC(=O)c1ccccc1OCc1ccc(C(=O)c2ccccc2)cc1 | 0.66%
17 | Cc1c(-c2ccccc2)cn2c1-c1ccc(C)n1CC2 | 2.59%
18 | C[C@@H]1ON(C)[C@H]2C[C@H]3c4cc(N5CCOCC5)ccc4CCN3C[C@@H]12 | -1.23%
19 | O=C(Nc1c(Cl)c(C2CC2)nn1-c1ccccc1)C(Cl)(Cl)Cl | -0.78%
20 | COC(=O)C1=C(C)N(Cc2ccc(F)cc2)C(=S)NC1c1cccc(Cl)c1 (stereo unspecified) | 0%
21 | CCOc1cc(/C=N/NC(=O)c2ccncc2)cc(Br)c1O | 2.43%
22 | COc1ccc(/C=C2\N=C3CCCN3C2=O)cc1 | 4.73% (active)

Row | SMILES | inhibition
23 | Cc1ccc(CSc2nsc(C)c2C#N)cc1 | 0.38%
24 | COC(=O)N1Cc2ccnnc2CC1c1ccccc1Br (stereo unspecified) | -0.9%
25 | CCc1ccc(Oc2coc3cc(OC(=O)c4cc5ccccc5oc4=O)ccc3c2=O)cc1 | 1.04%
26 | Cc1ccc(S(=O)(=O)Nc2nc(C)cc(-n3nc(C)cc3C)n2)cc1 | -0.42%
27 | CC(C)OP(=O)(OC(C)C)C(Nc1ccccc1)c1cccc([N+](=O)[O-])c1 (stereo unspecified) | 1.56%
28 | CCOC(=O)C1=C(C(=O)OCC)C2N(Cc3ccc(C#N)cc3)c3ccccc3[C@@]23C[C@@H](C(=O)OC)N(S(=O)(=O)c2ccc(F)cc2)C3=N1 (stereo partly specified) | 1.03%
29 | Cc1cccc(C(=O)NC2CCN(CC(=O)Nc3cccc(Cl)c3)CC2)c1 | -0.97%
30 | CC(C)(C)NC(=O)CSc1nnc(NC(=O)CCc2ccccc2)s1 | 0.59%
31 | COc1cccc(CNCc2ccc3c(c2)OCO3)c1 | 0.46%
32 | Nc1ncnc2c1ncn2[C@@H]1O[C@H](C(=O)N[C@@H](CCc2ccccc2)C(=O)N2CCCN(Cc3cccs3)CC2)[C@@H](O)[C@H]1O | -0.82%
33 | Oc1oc(-c2ccccc2Br)nc1/C=N/c1ccccn1 | 2.4%
34 | Cc1cc2nc3c(=O)[nH]c(=O)nc-3n(C[C@H](O)[C@H](O)[C@H](O)CO)c2cc1C | 2.57%
35 | O=C(Cc1ccc([N+](=O)[O-])cc1)N/N=C/c1ccco1 | 1.04%
36 | O=C1[C@@H](c2ccccc2)[C@@H](c2ccccc2)N1c1ccccc1 | 0%
37 | O=C(COC(=O)/C=C/c1cn(-c2ccccc2)nc1-c1cccnc1)Nc1ccc(Cl)cc1Cl | 0.05%
38 | COc1ccc(/C=C(\C#N)C(=O)ONC2=NCCCCC2)cc1 | 1.44%
39 | O=C(O)Cn1cnc2c(NCc3ccccc3)ncnc21 | 0.37%
40 | CC(C)c1ccc(/C=C2\NC(=O)NC2=O)cc1 | 1.9%
41 | CC1CC(c2ccccc2)n2nc(NC(=O)c3cccs3)nc2N1 (stereo unspecified) | -0.81%
42 | Cc1ccc(C(=O)Nc2ccccc2-c2ccccc2)cc1S(=O)(=O)Nc1ccccc1 | 4.76% (active)
43 | CCN(c1ccccc1)S(=O)(=O)c1ccc2[nH]c(=O)[nH]c2c1 | 2.53%
44 | COc1cc(Cl)c(S(=O)(=O)n2cnc(C)c2)cc1Cl | 0.89%

Row | SMILES | inhibition
45 | Cn1c(=O)c2c(SCC(=O)N3CCOCC3)nc(C3CC3)nc2n(C)c1=O | -0.05%
46 | COc1ccc2[nH]c(C(=O)N/N=C/c3cc(OC)c(OC)c(OC)c3)cc2c1 | 6.03% (active)
47 | COC(=O)C1=C(C)N(Cc2cccc(C(F)(F)F)c2)C(=NCc2cccc(C(F)(F)F)c2)NC1c1ccccc1C(F)(F)F (stereo unspecified) | -1.33%
48 | CCOC(=O)CNC(=O)N(C)[C@H]1C[C@H]2c3[nH]c4c(-c5ccc6c(c5)OCO6)cccc4c3CCN2C(=O)[C@H]1[C@H](C)O | 0.91%
49 | Cc1cc(=O)oc2c3c(cc(OCC(=O)NCc4ccccn4)c12)OC(C)(C)CC3 | 2.4%
50 | COC(=O)C1=C(C)N(Cc2ccc(C(F)(F)F)cc2)C(=NCc2ccc(C(F)(F)F)cc2)NC1c1cccc(Cl)c1 (stereo unspecified) | -2.13%
51 | CSc1ccc(/C=C/C(=O)NC23CC4CC(CC(C4)C2)C3)cc1 | 3.33%
52 | O=C(C(=O)N1CCC(CNS(=O)(=O)Cc2ccccc2)CC1)c1cc2ccccc2o1 | 1.99%
53 | C[C@@H](CN1C2=NC[C@@H](Cc3ccccc3)N2C[C@H]1Cc1ccc(O)cc1)NC(=O)CCC1CCCCC1 | -0.6%
54 | COc1ccc(/C=N/N(C)C2=NS(=O)(=O)c3ccccc32)cc1OC | 1.42%
55 | CCOC(=O)C/C(C)=N\Nc1ccc([N+](=O)[O-])cc1[N+](=O)[O-] | 12.8% (active)
56 | Clc1cccc2c1C1CC2CCN1Cc1ccccc1 (stereo unspecified) | -1.2%
57 | Cc1cc(C(=O)NNC(=S)NC(C)c2ccccc2)cs1 (stereo unspecified) | 0.13%
58 | O=C(O)C(CCc1ccccn1)c1ccccc1 (stereo unspecified) | -0.84%
59 | CC(/C=N/NC(=O)c1cc(-c2ccc3ccccc3c2)n[nH]1)=C\c1ccco1 | 2.77%
60 | CC(C)C[C@H](NC(=O)CC1CCCC1)C(=O)N1CCC[C@H]1C(=O)NCc1ccccc1 | 0.9%
61 | CCN(CC)CCCC(C)n1c2nc(=O)[nH]c(=O)c-2nc2cc(Cl)ccc21 (stereo unspecified) | 14.4% (active)
62 | Cc1ccc(OCCCC(=O)Nc2ccc(S(=O)(=O)Nc3cc(C)nc(C)n3)cc2)cc1 | 0.56%
63 | NC(=O)CSc1nnc(NC(=O)c2ccc(Br)o2)s1 | 4.64% (active)
64 | CCCCOC(=O)CCCc1ccc([N+](=O)[O-])cc1[N+](=O)[O-] | 4.36%
65 | Cc1cc(C(=O)N/N=C/c2ccc(O)c([N+](=O)[O-])c2)c(C)n1-c1ccc(F)cc1 | 4.88% (active)
66 | CC1(C)C/C(=N/Nc2ccc([N+](=O)[O-])cc2[N+](=O)[O-])C(C)(C)O1 | -0.53%

Row | SMILES | inhibition
67 | CCc1ccc2c(c1)NC(=O)C2(C)Cc1ccc(OC(F)(F)F)cc1 (stereo unspecified) | 1.57%
68 | CC1(C)CC(=O)C=C(c2ccc3ncccc3c2)C1 | 0.6%
69 | Cn1nc(C(F)(F)F)c2cc(C(=O)N3CCOCC3)sc21 | -0.18%
70 | COCc1[nH]nc2c1C(c1ccccc1)N(c1ccccc1)C2=O (stereo unspecified) | 2.45%
71 | COc1cc(/C=N/NC(=S)Nc2cccnc2)cc(OC)c1O | 4.5%
72 | Cc1c(C(=O)N2CCCc3ccccc32)oc2ccccc12 | 10.3% (active)
73 | Cc1sc2c(c1C)c(=O)n(-c1ccccc1)c1nncn21 | 0.74%
74 | COc1ccc(C2/C(=C(/O)c3ccccc3)C(=O)C(=O)N2C)c(OC)c1 (stereo unspecified) | 4.89% (active)
75 | Cc1cc(Br)cn2c(Cc3ccccc3C(F)(F)F)c(-c3ccc(C#N)cc3)nc12 | -0.24%
76 | CCOC(=O)C1=CCC2C(=O)N(Cc3ccccc3)C(=O)C12 (stereo unspecified) | -0.57%
77 | Cc1cc(C(C)(C)C)cc(S(=O)(=O)Nc2ccc(C(=O)O)cc2)c1C | 1.5%
78 | COc1ccc(CC(=O)c2ccc(O)cc2O)cc1OC | 5.45% (active)
79 | COc1ccc(-c2ccc(OC(=O)NC3CCS(=O)(=O)C3)cc2)cc1 (stereo unspecified) | -0.4%
80 | COc1ccccc1/C=C1\SC(=O)N(CCC(=O)N(C)C2CCS(=O)(=O)C2)C1=O (stereo unspecified) | 1.66%
81 | Cc1nc2ccccc2n1CC(=O)N/N=C/c1cccs1 | 0.96%
82 | CCN1C(=O)N[C@@H](CCc2ccccc2)C(C(=O)OC)=C1C | 0.27%
83 | O=S1(=O)c2c(cccc2N2CCCC2)O[C@H](COCc2ccccc2)CN1C1CC1 | 0.28%
84 | CCc1nnc(NC(=O)[C@@H](NC(=O)c2cccc(C)c2)C(C)C)s1 | 0.82%
85 | O=C(Nc1cccc(F)c1)c1coc(=O)c(Br)c1 | 5.37% (active)
86 | Cc1ccc(NC(=O)/C(=C\c2ccccc2)NC(=O)c2ccco2)cc1 | 1.7%

Reference: PubChem BioAssay AID651718 (The Scripps Research Institute Molecular Screening Center, 2012)
